BRCT inh green – qHTS Assay for Inhibitors of BRCT-Phosphoprotein Interaction (Green Fluorophore); Potency, µM (top dose mostly 76.9 µM), for the others: at the highest dose activity change, negative = inhibition, most hits filed as inhibitors; Breast cancer type 1 susceptibility protein (Homo sapiens), P38398; hit rate 0.05% among 75,000; BRCA1 BRCT-phosphopeptide binding, green fluorescence polarization;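 further: potency means the concentration at half of the fitted maximal effect; plate controls were peptide without protein for full effect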
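Fluorescence polarization: His-tagged BRCT (~35 kDa BRCA1 C-terminus, 250 nM) bound to 100 nM fluorescein-labeled phosphorylated 10-aa BACH1 peptide, pH 7.3 phosphate buffer with DTT and Tween 20. Compounds incubated 12 min at room temperature; inhibition read as lowered polarization.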
BRCT PPI red – qHTS Assay for Inhibitors of BRCT-Phosphoprotein Interaction (Red Fluorophore); Breast cancer type 1 susceptibility protein (Homo sapiens), P38398; BRCT-phosphopeptide binding, red fluorescence polarization; Potency, µM (top dose mostly 76.9 µM), inactives show at the top dose activity change, negative = inhibition, most hits filed as inhibitors; hit rate 0.03% among 75,000; AID 892, 2007; further: on the % scale 0 is the no-effect control and ±100 the full control effect
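Fluorescence polarization: 100 nM His-tagged BRCA1 BRCT with 100 nM TAMRA-labelled phospho-BACH1 decapeptide, phosphate buffer pH 7.3 with 150 mM NaCl, DTT, 0.01% Tween 20; 12 min RT. Binding inhibition seen as FP decrease.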
ALOX15 inhib – qHTS Assay for Inhibitors of 15-hLO (15-human lipoxygenase); Polyunsaturated fatty acid lipoxygenase ALOX15 (Homo sapiens), P16050; purified 15hLO-1, xylenol orange hydroperoxide absorbance; Potency, µM (highest dose often 57.1 µM), for the others: top-dose activity change, negative = inhibition, actives largely listed as inhibitors; hit rate 1.4% among 74,000; further: potency means the concentration at half of the fitted maximal effect; on the % scale 0 is the no-effect control and ±100 the full control effect; nearly all actives have a fitted effect of over 55% in size
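Purified human 15hLO-1 (40 nM final) in 25 mM Hepes pH 7.5, 0.01% Triton X-100 was preincubated with compound 15 min at room temperature, then reacted 6 min with 50 uM arachidonic acid; hydroperoxide detected by Fe-XO, 573/405 nm absorbance ratio.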
TsaE inh – qHTS Assay for Inhibitors of YjeE. purified YjeE enzyme, qHTS inhibition assay. Potency, µM. hit rate 0.05% among 71,000. tRNA threonylcarbamoyladenosine biosynthesis protein TsaE (Escherichia coli (strain …
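Fluorescence polarization of a BODIPY Texas Red–ADP probe (2 uM) bound to purified YjeE (10 uM) was read after 15 min room-temperature incubation with compounds. Loss of polarization marks inhibitors; ADP serves as titrated control.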
Pol III holo inh – qHTS Assay for Inhibitors of DNA Polymerase III Holoenzyme System | reconstituted DNA polymerase III holoenzyme replication, biochemical | AID 603, 2007 | Potency, µM (highest dose often 57.1 µM), for the others: at the highest dose activity change, negative = inhibition | hit rate 0.25% among 71,000; further: potency means the concentration at half of the fitted maximal effect; on the % scale 0 is the no-effect control and ±100 the full control effect
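Reconstituted *E. coli* holoenzyme (0.35 nM Pol III, 1 nM beta, 154 nM SSB, 2 nM primase) was preincubated with compound for 15 min at RT. Synthesis on 1.4 nM ssM13Gori ran 35 min, then was stopped with PicoGreen/EDTA and read as dsDNA fluorescence.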
Tau filament bind – qHTS Assay for Tau Filament Binding. Microtubule-associated protein tau (Homo sapiens), P10636. recombinant tau filaments, thioflavin S fluorescence, 15 h; filaments grown with octadecylsulfate alongside compound. Potency, µM (top dose mostly 57.1 µM), for inactives: at the highest dose activity change, negative = inhibition. hit rate 2% among 71,000;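 further: potency means the concentration at half of the fitted maximal effect; on the % scale 0 is the no-effect control and ±100 the full control effect; actives lower thioflavin S fluorescence by blocking filaments or displacing dye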
Target sequence (P10636 whole entry, looked up): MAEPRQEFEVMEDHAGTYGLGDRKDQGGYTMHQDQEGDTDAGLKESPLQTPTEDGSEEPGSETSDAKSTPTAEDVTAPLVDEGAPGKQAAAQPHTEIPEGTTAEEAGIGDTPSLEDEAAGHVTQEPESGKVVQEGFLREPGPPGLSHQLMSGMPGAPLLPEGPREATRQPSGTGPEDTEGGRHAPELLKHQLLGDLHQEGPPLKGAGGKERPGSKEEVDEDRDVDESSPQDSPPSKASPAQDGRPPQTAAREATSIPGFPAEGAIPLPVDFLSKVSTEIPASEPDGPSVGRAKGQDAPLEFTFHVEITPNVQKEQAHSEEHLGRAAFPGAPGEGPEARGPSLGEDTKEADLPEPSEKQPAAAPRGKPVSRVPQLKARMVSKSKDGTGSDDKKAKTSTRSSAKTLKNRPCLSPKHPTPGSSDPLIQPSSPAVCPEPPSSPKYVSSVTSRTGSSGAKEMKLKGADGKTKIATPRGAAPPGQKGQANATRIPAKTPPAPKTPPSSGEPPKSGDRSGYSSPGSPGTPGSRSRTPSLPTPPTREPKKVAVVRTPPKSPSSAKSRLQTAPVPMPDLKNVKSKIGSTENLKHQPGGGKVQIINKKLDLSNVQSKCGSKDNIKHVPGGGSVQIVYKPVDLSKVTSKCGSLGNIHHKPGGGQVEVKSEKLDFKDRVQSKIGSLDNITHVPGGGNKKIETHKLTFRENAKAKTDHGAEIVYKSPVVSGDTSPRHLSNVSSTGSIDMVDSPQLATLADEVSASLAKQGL
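ThS-based fibril read: tau 1 uM final, inducer ODS 30 uM final, 37 C for 15 h, ex 450/em 510 nm.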
Numbers without * were called inactive; i = inactive; ? = inconclusive; / = not tested or not shown; ! = a repeat was not active; [ ] = dose if it differs, or a comment. Most compounds without a hit are left out; they make up all but 3.3% or so of the library. The call rests on the fitted dose curve; in most records, active means well fitted curve in the direction sought with a large enough effect; inconclusive means small, poorly fitted or top-dose-only effect, or another doubt; inactive means no such curve, though single readings can be large; an effect the other way counts as inactive or inconclusive.

SMILES | BRCT inh green | BRCT PPI red | ALOX15 inhib | TsaE inh | Pol III holo inh | Tau filament bind
CCCn1cnc2c(SCC(=O)O)nc(N)nc21 | 1%[15.4 µM] | 0%[15.4 µM] | -1%[11.4 µM] | i | -10%[11.4 µM] | 2%[11.4 µM]
COc1cc2c(cc1OC)C1C(=O)c3c(O)cc4c(c3OC1CO2)C=CC(C)(C)O4 (stereo unspecified) | -1%[3.08 µM] | -1% | -23% | / | / | /
O=C(CN1C(=O)c2ccccc2C1=O)[C@@H](O)CN1C(=O)c2ccccc2C1=O | -1%[15.4 µM] | -3%[15.4 µM] | 1%[11.4 µM] | i | -4%[11.4 µM] | 5%[11.4 µM]
Cn1c(NCc2ccccc2O)nc2ccccc21 | 0% | 1% | -1% | i | 0% | -8%
Cc1cccc(N2CCN(C(=O)C3CCN(S(=O)(=O)c4cccc5nsnc45)CC3)CC2C)c1 (stereo unspecified) | -5% | -1% | -23% | i | -6% | 25µM*
COC(=O)C/C=C\[C@@H](C)[C@@H](/C=N\O[C@@H](C)c1cn([C@H](CO)Cc2ccccc2)nn1)NS(=O)(=O)c1ccc(C)cc1 | 1%[15.4 µM] | 1%[15.4 µM] | 9%[11.4 µM] | / | / | /
CN(C)c1ncc2nc(-c3ccc(Cl)cc3)c(=O)n(C3CC3)c2n1 | -3% | 0% | -9% | i | -2% | 48%
O=C(Nc1ccccc1C(=O)NCC1CCCO1)c1ccco1 (stereo unspecified) | -2% | -2% | 3% | i | -2% | 2%
COc1ccc(C(=O)N2CCC3(CCCN(c4cccc(-c5ccccc5)c4)C3)CC2)cc1 | 11% | 1% | -16% | i | 8% | 26%
CCCCNC(=O)CSc1nc2ccc(N3CCOCC3)cc2c(=O)n1CCc1ccccc1 | -6% | -2% | 25µM* | i | -19% | -28%
CCn1c(SCC(=O)c2ccc(O)c(O)c2)nnc1-c1ccccc1OC | -3% | 1% | 16µM* | i | ? | -13%
N=C(N)S/C=C\C(=O)O | 1% | -1% | -12%[25.6 µM] | i | -5% | -21%
CN(C)c1ccc(-c2nc(Nc3ccncc3)c3ccccc3n2)cc1 | 0% | 1% | -25% | i | -8% | 10µM*
CCN1CCC2(CC1)C(C#N)=C(N)Oc1c2sc2nc(C)cc(C)c12 | 25% | -4% | 25µM* | i | 0% | 112%
O=C(Oc1ccc2c(c1)OCO2)c1cc2c(s1)CCC2 | -11% | -17% | 20µM* | i | -29% | -30%
Oc1cc(O)c2c(c1)O[C@H](c1ccc(O)c(O)c1)[C@@H](O)[C@@H]2c1c(O)cc(O)c2c1O[C@@H](c1ccc(O)c(O)c1)[C@H](O)C2 | 0%[15.4 µM] | 2%[15.4 µM] | ? | i | 0.63µM* | 2%[11.4 µM]
CCc1nn2cc(-c3ccccc3)nc2s1 | 1% | 1% | 10µM* | i | -7% | -3%
CC(C)(C)c1cc(Br)c(O)c(CN(Cc2cc(C(C)(C)C)cc(Br)c2O)C2CCCCC2)c1 | 0%[15.4 µM] | -1%[15.4 µM] | 7%[11.4 µM] | i | -8%[11.4 µM] | -26%[11.4 µM]
Nc1ccc(N2CCCCCC2)cc1 | -3% | -7% | 3.2µM* | i | -5% | 10µM*
Cc1ccc(C)c(N2CCN(C(=O)CCS(=O)(=O)c3cccc4nonc34)CC2)c1 | -1% | 1% | -30% | i | -8% | 32µM*
CC(C)CC(C(=O)Nc1ccc2c(c1)OCCO2)N1C(=O)c2ccccc2C1=O (stereo unspecified) | 0% | 0% | -5% | i | -4% | -6%
CCn1c(=N)c(C(=O)OC)cc2c(=O)n3ccccc3nc21 | -9% | -1% | -6% | i | -8% | 7%
CCc1ccc(C2CC(c3ccccc3Cl)Nc3nc(N)nn32)cc1 (stereo unspecified) | -1% | 1% | 15% | i | -5% | 20µM*
C=CCCC | -1% | 2% | 2% | i | 0% | 8%
COc1ccc(CCC(=O)c2c(O)cc(O[C@@H]3O[C@H](CO)[C@@H](O)[C@H](O)[C@H]3O[C@@H]3O[C@@H](C)[C@H](O)[C@@H](O)[C@H]3O)cc2O)cc1O | 0% | 1% | -3% | i | 2% | 0%
SMILES | BRCT inh green | BRCT PPI red | ALOX15 inhib | TsaE inh | Pol III holo inh | Tau filament bind
O=C(O)c1cc(N=Nc2ccc([N+](=O)[O-])cc2)ccc1O | -2%[15.4 µM] | 0%[15.4 µM] | 0%[11.4 µM] | i | -12%[11.4 µM] | 32µM*!
COc1cc2c(cc1OC)-c1c(OC)c(OC)cc3ccnc(c13)C2=O | -11% | 1% | -1%[25.6 µM] | i | ? | 32µM*
NC(=O)N/N=C1\CC[C@H](O)C[C@@H]1CC(=O)O | 0%[15.4 µM] | 2%[15.4 µM] | -1%[11.4 µM] | i | -2%[11.4 µM] | 4%[11.4 µM]
O[C@@H](COc1cccc2ccccc12)CN1CCOCC1 | -1%[15.4 µM] | 1%[15.4 µM] | 3%[11.4 µM] | i | -10%[11.4 µM] | 15%[11.4 µM]
O=C(C1CCCN1S(=O)(=O)c1cccc2cccnc12)N1CCc2ccccc21 (stereo unspecified) | 0% | 0% | -2% | i | -2% | -8%
Cc1cc(Cl)ccc1Nc1sc(C(=O)c2cc3cc(Cl)ccc3o2)c(N)c1C#N | 1%[15.4 µM] | 1%[15.4 µM] | -4%[11.4 µM] | i | -1%[11.4 µM] | 3.2µM*
O[C@H](CN1CCN(c2cccc(Cl)c2)CC1)C(c1ccccc1)c1ccccc1 | -6% | -1% | ? | i | -4% | 40µM*!
CCN(CC)[C@@H](C)CN1c2ccccc2Sc2ccccc21 | -6%[34.4 µM] | 1%[34.4 µM] | 13µM* | i | -5%[25.6 µM] | ?
C=CCc1cccc(C2Nc3ccccc3C(=O)N2O)c1O (stereo unspecified) | 1% | -2% | ? | i | -1% | -12%
NC(=O)SCC(=O)Nc1ccc(Cl)cc1 | -2% | -2% | 25µM* | / | / | /
O=c1c2ccccc2oc2nc(-c3ccco3)n(Cc3ccccc3)c(=O)c12 | -1% | -3% | -6% | i | -2% | 20µM*
COC(=O)c1ccc(C23CC2(C(NP(=O)(c2ccccc2)c2ccccc2)c2ccccc2)C3)cc1 (stereo unspecified) | 3% | 4% | / | i | 2% | -12%
COc1ccc2[nH]cc(CCNc3cc(-c4cccnc4)ncn3)c2c1 | -3% | -2% | 20µM* | i | -3% | -18%
N#CC1=C(N)SC(N)=C(C#N)C1c1ccnc2ccccc12 | 111% | -1% | 4µM* | i | 13% | i
COc1ccc(OC)c(Nc2nc(-c3cccs3)cs2)c1 | -1% | 1% | -15% | i | -1% | 16µM*
C=C(C)CC1(c2ccccc2)Oc2ccccc2-c2nc3cc(Cl)c(Cl)cc3nc21 (stereo unspecified) | -1%[15.4 µM] | 1%[15.4 µM] | -18%[11.4 µM] | / | / | /
COc1ccc(C2=C(N)c3ccccc3C2=O)cc1 | -1% | 1% | -8% | i | 0% | ?
